Assay results: PubChem BioAssay
Values without a mark were called inactive. How the calls were made is not given here.

molecular target: Pantothenate synthetase (Mycobacterium tuberculosis (strain ATCC 25618 / H37Rv)) (UniProt P9WIL5); test: Recombinant Mtb pantothenate synthetase (PanC) inhibitors, coupled enzyme, confirmatory (AID 375); settings: coupled enzyme assay; at 10 µM, active compounds read high;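 further: 0% = full reaction with vehicle and 100% = no enzyme background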
Sequence (P9WIL5 whole entry, looked up): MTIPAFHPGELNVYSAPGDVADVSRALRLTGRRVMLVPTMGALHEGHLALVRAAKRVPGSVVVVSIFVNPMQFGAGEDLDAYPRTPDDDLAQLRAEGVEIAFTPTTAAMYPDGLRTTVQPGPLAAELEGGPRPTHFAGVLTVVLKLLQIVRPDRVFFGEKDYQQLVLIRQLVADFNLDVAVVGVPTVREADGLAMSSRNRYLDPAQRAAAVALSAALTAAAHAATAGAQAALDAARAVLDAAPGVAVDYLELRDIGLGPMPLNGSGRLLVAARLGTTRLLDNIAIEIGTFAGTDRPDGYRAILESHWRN

Row | Structure (SMILES) | inhibition [%]
1 | COc1cccc(C(=O)Nc2ccc(N(C)C)cc2)c1OC | 8
2 | COc1ccc(OC)c(S(=O)(=O)N2c3ccccc3CC2C)c1 (stereo not given) | 0
3 | O=S(=O)(CCOc1ccccc1)c1nc2ccccc2[nH]1 | 0
4 | O=S1(=O)CC(N2CCOCC2)c2ccccc21 (stereo not given) | 0
5 | CCn1cc(C(=O)OCC(=O)OC2CC(C)CCC2C(C)C)c(=O)c2ccc(C)nc21 (stereo not given) | 5
6 | O=C(Oc1cc2oc(=O)c3c(c2cc1Cl)CCCC3)c1ccco1 | 0
7 | CCCCOC(=O)CNc1nnc(SCC(=O)OCC)[nH]c1=O | 3
8 | Cc1ccc(NC(=O)CSc2nnc(CCCCCNC(=O)OC(C)(C)C)o2)c(C)c1 | 6
9 | CCOc1ccc(N(CC)C(=O)COc2cc(=O)n(C)c3ccccc23)cc1 | 0
10 | CCOc1cc(S(=O)(=O)NCc2ccccn2)c(C)cc1C | 0
11 | Cc1nc(SCC(=O)NCc2ccco2)c2c(C)c(C)sc2n1 | 5
12 | Nc1ccc2[nH]ncc2c1 | 0
13 | O=S(=O)(Nc1ccn(-c2ccccc2)n1)c1ccc(Br)cc1 | 0
14 | CC(C)c1ccc(CNc2ccc(N3CCOCC3)cc2)cc1 | 2
15 | CC(=O)c1c(NCCc2ccccc2)cc(C)oc1=O | 0
16 | C=CCc1ccccc1OCC(O)CN1CCN(Cc2ccc3c(c2)OCO3)CC1 (stereo not given) | 5
17 | Cc1c(Cl)cccc1Nc1ccccc1C(=O)O | 1
18 | CC1(C)C(c2cccs2)=[N+]([O-])C2(CCCCC/C2=N\O)N1O (stereo not given) | 6
19 | Cc1cccc(N(C)C(=S)Oc2ccc3ccccc3c2)c1 | 7
20 | COc1ccc2c(c1)CCc1c(C(=O)N3CC4(C)CC3CC(C)(C)C4)noc1-2 (stereo not given) | 0

Row | Structure (SMILES) | inhibition [%]
21 | O=C(CSc1nc2ccccc2[nH]1)c1ccc2c(c1)OCO2 | 0
22 | CCn1cc(C(=O)O)c(=O)c2cc(F)c(N3CCN(C(=O)Nc4ccccc4)CC3)cc21 | 1
23 | O=S(=O)(Cc1ccccc1)N1CCCCCC1 | 0
24 | COc1ccccc1-c1cn[nH]c(=S)n1 | 11
25 | O=C(Nc1cnn(Cc2ccc(F)cc2)c1)c1cnccn1 | 2
26 | COc1ccc(CN(CC(=O)NCC2CCCO2)C(=O)CCC(=O)Nc2cc(C)on2)cc1 (stereo not given) | 0
27 | O=C(CN1CCCN(S(=O)(=O)c2ccc(F)cc2)CC1)Nc1ccccc1Br | 5
28 | CCOCCCNC(=O)CN1CCN(Cc2ccccc2C)C1=O | 5
29 | Cc1cc(C(=O)COc2cccc3cccnc23)c(C)n1C | 0
30 | Cc1cccc(-c2nc(CN3CCCC(C(=O)NC4CCCC4)C3)c(C)o2)c1 (stereo not given) | 0
31 | CC(=O)c1c(C)[nH]c(C(=O)Nc2ccc3c(c2)OCCO3)c1C | 3
32 | Cc1cccc2c1nc(-c1ccccc1)n1cnnc21 | 0
33 | O=C(Nc1ccon1)c1cccc(S(=O)(=O)N2CCCC2)c1 | 2
34 | COc1ccc(-c2nnc(SCC(=O)N3CCCCC3)o2)cc1OC | 0
35 | COCCn1nnnc1C(c1ccccc1OC)N1CCc2ccccc2C1 (stereo not given) | 0
36 | CCOc1ccc(C2C(C#N)=C(N)Oc3cc(C)n(CCN(C)C)c(=O)c32)cc1OCC (stereo not given) | 0
37 | COc1ccc(-c2[nH]nc3c2C(c2ccncc2)C(C#N)=C(N)O3)cc1 (stereo not given) | 0
38 | Cn1c(=O)c2c(nc(CN3CCN(Cc4ccccc4)CC3)n2Cc2cccc(Cl)c2)n(C)c1=O | 0
39 | CN1C(=O)c2oc3ccccc3c(=O)c2C1c1ccccn1 (stereo not given) | 0
40 | CCOC(=O)c1[nH]c2ccc(C)cc2c1NC(=O)CN1CCCCC1 | 3
